FLuc counter – counter-screen for miR-21 project: firefly luciferase inhibitors or activators; P08659; purified FLuc, Km substrates, luminescence inhibition; Potency, µM (doses to about 57.5 µM), without a hit: top-dose activity change, negative = inhibition, actives largely listed as inhibitors; hit rate 6.9% among 360,000;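 also: plate controls were vehicle for no effect and reference inhibitor for full effect; nearly all actives have a fitted effect of over 55% in size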
Target sequence (P08659 whole entry, looked up): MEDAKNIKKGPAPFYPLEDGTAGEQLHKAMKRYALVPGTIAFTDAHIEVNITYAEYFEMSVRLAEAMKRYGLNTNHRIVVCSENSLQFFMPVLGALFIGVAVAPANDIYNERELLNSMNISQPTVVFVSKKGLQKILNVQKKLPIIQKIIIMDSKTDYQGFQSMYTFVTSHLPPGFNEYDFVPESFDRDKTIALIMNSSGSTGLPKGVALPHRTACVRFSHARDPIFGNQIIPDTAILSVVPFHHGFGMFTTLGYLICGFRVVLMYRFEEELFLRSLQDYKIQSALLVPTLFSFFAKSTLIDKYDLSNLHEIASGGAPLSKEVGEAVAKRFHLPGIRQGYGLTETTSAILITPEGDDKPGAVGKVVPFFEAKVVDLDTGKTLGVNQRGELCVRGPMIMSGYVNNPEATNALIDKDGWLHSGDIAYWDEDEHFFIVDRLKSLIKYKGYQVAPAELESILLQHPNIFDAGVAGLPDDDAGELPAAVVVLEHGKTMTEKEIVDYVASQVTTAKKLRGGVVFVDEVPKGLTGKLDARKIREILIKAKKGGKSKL
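Purified P. pyralis luciferase (10nM final) with 10uM D-luciferin and 10uM ATP (Km levels) in 50mM Tris acetate pH 7.5, 10mM Mg acetate, 0.01% Tween-20, 0.05% BSA; qHTS 6-point titration, ~60 µM downward; luminescence read.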
SMN2 splice enh – increases expression of the SMN2 splice variant. hit rate 2.8% among 210,000. HEK293 SMN2-luciferase splicing reporter, luminescence, 30-36 h. AID 1458. Potency, µM (doses to about 46.1 µM), for the others: at the highest dose activity change, positive = activation, most hits filed as activators; also: % of control where 0% means no effect; nearly all actives have a fitted effect of over 55% in size
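qHTS luciferase splicing reporter: luminescence rises when SMN2 exon 7 is included in transfected HEK293 cells. Compound exposure lasted 30-36 h at 37C, with 4.5 mM final sodium butyrate as control, followed by a ONE-Glo read.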
ELG1 repair inh – blocks ELG1-dependent DNA repair in HEK293T cells; Potency, µM (titrated, usually from 46.1 µM), inactives show at the top dose activity change, negative = inhibition, hits mostly inhibitors; AID 504467; HEK293T ELG1-luciferase reporter, luminescence, 16 h; DNA damage induced by 5-fluorouridine; hit rate 2.3% among 330,000; also: % is scaled to controls: 0 for no effect and ±100 for the full control effect; nearly all actives have a fitted effect of over 55% in size
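Step one: seed 2,000 cells per well. Step two: pin-transfer compound or DMSO alongside 5-fluorouridine. Step three: incubate 16 hr, 37 °C, 5% CO2. Step four: add ONE-Glo, wait 30 min, read luminescence.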
NPC1 prom act – activates the NPC1 promoter. Huh7 NPC1 promoter luciferase reporter, 24 h. Potency, µM (doses to about 9.22 µM), for inactives: top-dose activation, hits mostly activators. hit rate 2.4% among 320,000. AID 485313; also: % of control where 0% means no effect; nearly all actives have a fitted effect of over 60% in size
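Readout is luciferase luminescence, reflecting NPC1 promoter activation in stably transfected Huh7 cells after 24 h compound exposure at 37 °C in reduced-serum medium with 10% FBS.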
ELG1 genotoxic – induces genotoxicity in HEK293T cells with luciferase-tagged ELG1; HEK293T ELG1-luciferase reporter, luminescence, 16 h; Potency, µM (top dose mostly 46 µM), for the others: at the highest dose activity change, positive = activation, most hits filed as activators; hit rate 1.3% among 330,000; AID 504466; also: % of control where 0% means no effect; nearly all actives have a fitted effect of over 60% in size
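After overnight (16 hr) compound treatment at 37 °C, ELG1-luciferase HEK293T cells were lysed with ONE-Glo; luminescence quantified 30 min later at room temperature.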
Rab9 prom act – activates the Rab9 promoter; Huh7 Rab9 promoter-luciferase reporter, luminescence, 24 h; Potency, µM (titrated, usually from 9.22 µM), for inactives: top-dose activation, negative = inhibition, most hits filed as activators; hit rate 2.8% among 320,000; also: % of control where 0% means no effect; nearly all actives have a fitted effect of over 60% in size
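Cell-based reporter: Huh7 stable for Rab9 promoter-driven luciferase, plated in reduced-serum medium with 10% FBS at 1500 cells/well, compound-treated 24 h at 37 °C, luminescence read after 10 min reagent.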
Active calls of the source: *; ? = inconclusive; / = no result given; [ ] = dose if it differs, or a comment. Rows were chosen to be rich in hits. Some 9.4% of all compounds tested hit in one or more screens of this group. Calls follow the shape of the dose curve; as a rule, active = well fitted curve in the direction sought with a large enough effect; inconclusive = small, poorly fitted or top-dose-only effect, or another doubt; inactive = no such curve, though single readings can be large; an effect the other way counts as inactive or inconclusive. Potency is read from the fitted curve at half-maximal effect.

SMILES | FLuc counter | SMN2 splice enh | ELG1 repair inh | NPC1 prom act | ELG1 genotoxic | Rab9 prom act
CC(=O)c1ccc(N2CCN(S(=O)(=O)c3ccc4c(c3)CC(C)N4C(=O)C3CCC3)CC2)cc1 (stereo not given) | 6% | / | / | / | / | /
COc1ccc(C2Nc3ccccc3C(=O)N2c2ccc(C)cc2)cc1Cn1cc([N+](=O)[O-])cn1 (stereo not given) | ? | 20µM* | ? | 4µM* | 12% | 4µM*
CCNC(=O)[C@H]1O[C@@H](n2cnc3c(N)nc(NCCc4ccc(CCC(=O)O)cc4)nc32)[C@H](O)[C@H]1O | / | -3% | / | / | / | /
C/C(N)=C(/C#N)C(=O)CSc1nc2ccccc2c(=O)n1-c1ccc(C)cc1 | 2% | -41% | 7.3µM* | 3% | -3% | -4%
Cc1nc2ccc(NC(=O)c3ccco3)cc2nc1C | ? | 24% | ? | 19% | 17% | ?
CCC[C@@H]1C[C@@]1(CCC)[C@@H](NC(=O)Oc1ccccc1)c1ccc(C(=O)OC)cc1 | / | -8% | / | / | / | /
COC(=O)c1cc(-c2ccc(OC)cc2)nc2nc(SC)[nH]c(=O)c12 | 5.4µM* | / | 10% | -5% | 1% | -1%
CCOC(=O)c1c(NC(=O)C(=O)N/N=C/c2ccc(O)c(OC)c2)sc2c1CCCCC2 | 3% | -27% | 15µM* | -1% | -12% | -4%
CC(=O)c1ccc(C(=O)N(Cc2cccnc2)c2nc3c(C)c(C)ccc3s2)cc1 | -20% | / | / | / | / | /
CCc1ccc2[nH]c(=O)c(CN(Cc3ccccc3OC)C(=O)Nc3ccccc3OC)cc2c1 | -1% | -23% | 23µM* | -7% | -15% | -5%
Cc1nc(/N=C\N(C)C)sc1C(=O)Nc1ccccc1 | -14% | 13% | ? | 18% | ? | 12%
COc1cc(C(=O)Nc2c(C(=O)Nc3ccccc3F)oc3ccccc23)cc(OC)c1OC | -19% | -2% | / | / | / | /
O=C(O)/C=C/C(=O)Nc1cccnc1 | -1% | 9% | 2% | 2% | 5% | -5%
Cc1c(/C=N\NC(=O)c2csc3ccccc23)cnn1C | ? | -2% | 9% | 2% | 8% | 15%
Cc1ccc(-c2cc(C(=O)N3CCN(S(=O)(=O)c4ccc(Br)cc4)CC3)[nH]n2)c(C)c1 | -1% | / | / | / | / | /
CCCCOC(=O)Nc1cccc(C(=O)OCC)c1 | ? | ? | ? | 0.22µM* | ? | 0.32µM*
Cc1ccc(NC(=O)C2CCN(S(=O)(=O)c3ccc4c(c3)NC(=O)C(C)S4)CC2)cc1Cl (stereo not given) | 0% | / | 13µM* | -14% | -16% | -18%
CCCCn1cnc2c(oc3nc4c(cc32)CCCC4)c1=O | 6µM* | / | ? | 0.63µM* | ? | 0.56µM*
O=C(Nc1cccc(S(=O)(=O)NCc2ccco2)c1)c1cc(-c2ccc(F)cc2)nc2ccccc12 | ? | -50% | 15µM* | -1% | -7% | 1%
COC(=O)c1ccccc1NC(=O)CN1CCC(n2nnc3cc(C(F)(F)F)ccc32)CC1 | 9% | -11% | ? | 1% | 2% | 8%
COc1ccccc1/C=C\C(=O)NCC(=O)N/N=C/c1ccc(O)cc1O | ? | / | 23µM* | -6% | ? | -1%
N#C/C(=C\c1ccc(OC(F)F)cc1)C(=O)N1CCCCC1 | 13µM* | / | 9% | 0% | 15% | -6%
Cc1ccc(-n2c(=O)c3ccc(C(=O)NCc4ccccc4Cl)cc3n(Cc3cccc(F)c3)c2=O)cc1 | 1% | -1% | / | / | / | /
COc1ccc(S(=O)(=O)Nc2cccc(-c3ccc(N4CCCCCC4)nn3)c2)cc1F | 5.4µM* | / | / | / | / | /
COc1cc(SC)ccc1C(=O)Nc1ccc(Br)cn1 | 0.076µM* | / | ? | 0.32µM* | ? | 0.28µM*
SMILES | FLuc counter | SMN2 splice enh | ELG1 repair inh | NPC1 prom act | ELG1 genotoxic | Rab9 prom act
CC(C)Cn1c(SC(C)C(=O)Nc2ccc(N3CCOCC3)cc2)nc2ccccc21 (stereo not given) | ? | -6% | -10% | -3% | 2% | -2%
Cc1nc2oc3c(NCC4CCCO4)ncnc3c2c2c1COC(C)(C)C2 (stereo not given) | -2% | -6% | ? | -1% | -4% | -7%
CC(=O)c1cccc(OC(=O)c2cc(S(=O)(=O)N3CCOCC3)ccc2N2CCCC2)c1 | 2% | / | 9.2µM* | 2% | 4% | -5%
Cc1ccc(NC(=O)C(Cc2ccccc2)N2C(=O)C3C4CCC(C4)C3C2=O)cc1Cl (stereo not given) | -4% | -9% | 18µM* | -6% | -9% | 0%
O=C(COc1ccc(Cl)cc1Br)NC1CC1 | 13µM* | / | ? | ? | 10% | 28%
O=[N+]([O-])c1ccc(Oc2cccc3cccnc23)c(Cl)c1 | 4% | / | 12% | 2% | 1% | -11%
CCC(=O)NC(=S)Nc1ccc(-c2nc3ccccc3s2)cc1 | 0.76µM* | 5µM* | ? | 0.45µM* | ? | 1.6µM*
Cc1cc(C)c(NC(=O)Cn2c(=O)n(CCc3ccccc3)c(=O)c3ccccc32)c(C)c1 | 6% | 5% | / | / | / | /
COc1ccc(OCc2nnc(SCC(=O)Nc3cccc(C(C)=O)c3)o2)cc1 | 19µM* | / | 2% | -3% | -2% | -1%
O=C(CCCCCNC(=O)N1CCn2c1nc1ccccc12)NCc1ccc(Cl)cc1 | 24µM* | / | -6% | -1% | -3% | 0%
Cc1ccc(OCC(=O)Nc2ccccc2[N+](=O)[O-])c(Br)c1 | 2.4µM* | 18µM* | ? | 3.2µM* | ? | 2.8µM*
CN(C)c1ccc(/C=C2\CCCCC2=O)cc1 | 2.7µM* | 22µM* | ? | 3.5µM* | 5.8µM* | 3.2µM*
CCc1cccc(NC(=O)Nc2cccs2)c1 | 8.5µM* | 13µM* | ? | ? | ? | 2.8µM*
N=C(N)c1ccc(-c2ccc(-c3ccc(C(=N)N)cc3)o2)cc1 | / | -2%[9.22 µM] | / | / | / | /
COC(=O)c1ccc(-c2ccc(/C=N/NC(=O)CC3(C)OCCCO3)o2)cc1 | ? | 11µM* | ? | ? | 9% | ?
CCOC(=O)c1noc2ncn(CC(=O)Nc3cccc(C(F)(F)F)c3)c(=O)c12 | 15% | / | / | / | / | /
O=C(COc1cccc2ccccc12)N/N=C/C=C/c1ccccc1 | 0% | 1% | -2% | -1% | 3% | -9%
Cc1nncn1-c1ccc(C(=O)Nc2cc(F)ccc2F)cc1 | 0% | / | / | / | / | /
O=C(/C=C/N1CCOCC1)c1ccc(-c2ccccc2)cc1 | 11µM* | ? | ? | 1.8µM* | 17% | 3.2µM*
O=C(Nc1nccs1)c1ccc(-c2cccc([N+](=O)[O-])c2)o1 | ? | 3% | ? | ? | 27% | ?
CSc1ccc(CNC(=O)CN2C(=O)C3CCCCN3c3ccc(C(=O)N4CCCC4)cc32)cc1 (stereo not given) | 0% | / | / | / | / | /
CCn1c2c(c(=O)n3ncc(C(=O)N4CCN(c5ccc(Cl)cc5)CC4)c13)CN(Cc1ccc(OC)cc1)CC2 | -14% | / | / | / | / | /
Cn1c(=O)c(=O)n(C)c2cc(S(=O)(=O)Nc3ccc(Cl)c(C(F)(F)F)c3)ccc21 | ? | -5% | / | / | / | /

Bioassay records from PubChem.
